Screens deposited in PubChem by National Center for Advancing Translational Sciences (NCATS).
This is a sample that favours compounds with a hit; in the whole collection about 7.8% have one here.
HCMV antiviral: human cytomegalovirus inhibition | HFF cells, HCMV-luciferase reporter, 72 h; active compounds read low | activity change, negative = inhibition, % at 57.5 µM | actives 4.5% (n = 410,000) | AID 1259415; in the data active = activity change below about -60%; inconclusive = no clear call, values can overlap the other calls; inactive = above about -39%
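Two-dose cell screen: HFF monolayers treated with compounds and infected with luciferase-expressing HCMV at 1 PFU/cell, 72 h at 37C, then lysed for luciferase measurement.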
HCV inh: HCV inhibition. actives 3.4% (n = 340,000). Huh7.5.1 HCVcc-Cre infection, luciferase reporter, 44 h. Potency, µM (titrated, usually from 41.8 µM), for inactives: at the top dose activity change, negative = inhibition, hits mostly inhibitors; active = well fitted inhibition curve with a large enough effect; inconclusive = small, poorly fitted or top-dose-only effect, or another doubt; inactive = no such curve, though single readings can be large or run the other way; also: potency is read from the fitted curve at half-maximal effect
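Compounds are dispensed onto cells plated 4 h earlier at 1,000 per well, with HCVcc-Cre virus (about 0.5 moi) added next. Following 44 h of culture, luminescent signal is measured for 15 sec after 15 min with substrate at room temperature.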
VACV Venus inh: inhibitors of vaccinia virus (Venus reporter); Vaccinia virus Venus reporter expression, fluorescence; Potency, µM (titrated, usually from 36.5 µM), for inactives: at the highest dose activity change, negative = inhibition, hits mostly inhibitors; actives 0.46% (n = 330,000); calls by dose curve; tested in A549 cells; also: potency is read from the fitted curve at half-maximal effect; nearly all actives have a fitted effect of over 30% in size
MARV entry inh: Marburg virus entry inhibition; Marburg virus pseudotyped entry inhibition, cell reporter; Potency, µM (doses to about 37.8 µM), for inactives: top-dose activity change, negative = inhibition, most hits filed as inhibitors; actives 1.8% (n = 300,000); AID 540276; calls by dose curve; tested in HEK293 cells; also: potency is read from the fitted curve at half-maximal effect
Vaccinia mCherry: inhibitors of vaccinia virus infection (mCherry reporter signal) | AID 720579 | actives 0.63% (n = 310,000) | Vaccinia virus mCherry reporter infection, fluorescence | Potency, µM (highest dose often 36.5 µM), inactives show at the top dose activity change, negative = inhibition, actives largely listed as inhibitors; calls by dose curve; tested in A549 cells; also: potency is read from the fitted curve at half-maximal effect; nearly all actives have a fitted effect of over 35% in size
Lassa entry inh: inhibitors of Lassa virus binding or cell entry; Lassa virus pseudotype entry inhibition, cell reporter; Potency, µM (highest dose often 37.9 µM), for the others: at the top dose activity change, negative = inhibition, most hits filed as inhibitors; actives 1.2% (n = 300,000); AID 540256; calls by dose curve; tested in HEK293 cells; also: potency is read from the fitted curve at half-maximal effect; nearly all actives have a fitted effect of over 50% in size
Numbers without * were called inactive; i = inactive; ? = inconclusive; nt = no result given; [ ] = dose if it differs, or a comment. % is scaled to controls: 0 for no effect and ±100 for the full control effect.

SMILES	HCMV antiviral	HCV inh	VACV Venus inh	MARV entry inh	Vaccinia mCherry	Lassa entry inh
COc1cc2c(cc1OC)CN(S(C)(=O)=O)CC2	-85*	1%	-6%	nt	8%	nt
COc1ccc(NC(=O)c2cc3nc(-c4ccc(C)c(C)c4)cc(C(F)(F)F)n3n2)cc1	27	nt	-18%	1%[46.1 µM]	-16%	16%[46.1 µM]
COc1ccc(CCN2C(=O)c3cccc4c(C(=O)N5CCCCC5)ccc(c34)C2=O)cc1OC	-65*	-23%	-7%	?	-15%	?
CC1=C(C(=O)Nc2cccnc2)C(c2ccccc2)n2nc(SCc3ccccc3Cl)nc2N1 (configuration not stated)	14	nt	0%	?	0%	15%[46.1 µM]
Cc1ccc(NCc2cccn2-c2nnc(N3CCC(C(=O)NC(C)C)CC3)s2)cc1	-37	nt	-10%	10%[46.1 µM]	-10%	nt
Cc1ccc(C)c(N2CCN(C(=O)CCS(=O)(=O)c3ccc4c(c3)NC(=O)CO4)CC2)c1	-73*	?	nt	nt	nt	nt
CN(c1ccc(OCC(=O)Nc2nc(-c3ccccc3)cs2)cc1)S(=O)(=O)c1ccc(F)cc1	-24	10µM*	-19%	?	?	-24%
COc1ccc(NC(=O)c2[nH]c(C)c(C(C)=O)c2C)cc1Cl	336	?	-8%	?	-9%	?
CCOC(=O)[C@]12CCC=C1N(Cc1cccc3ccccc13)C(=O)[C@H](CC(=O)NCc1ccc(OC)c(OC)c1)C2	-65*	nt	?	nt	-11%	nt
Clc1ccc(-c2noc3ncnc(N4CCCCC4)c23)cc1	-29	nt	0%	12%[46.1 µM]	-3%	-2%[46.1 µM]
NC(=O)CC(NC(=O)c1ccccc1)c1ccc(N2CCN(c3ccccc3)CC2)c([N+](=O)[O-])c1 (configuration not stated)	-66*	?	?	nt	?	nt
CCn1cc(C2=NC(C)CO2)c2ccccc21 (configuration not stated)	14	?	nt	?	nt	24%
CC(=O)OC[C@H]1O[C@H](C#Cc2ccc(C)cc2C)C=C[C@H]1OC(C)=O	nt	nt	nt	-2%[14.2 µM]	nt	-33%[14.3 µM]
CC[C@]12c3[nH]c4ccc(Cl)cc4c3CCN1C(=O)[C@@H](CC(=O)NCC13CC4CC(CC(C4)C1)C3)C[C@@H]2C(=O)N1CCN(C(=O)c2ccco2)CC1	-106*	?	14µM*	nt	11µM*	nt
CC(C)(C)N=C1NC(=NC(C)(C)C)c2ccccc21	-63*	?	-24%	15µM*	?	?
CCC(c1nnnn1C1CCCC1)N(Cc1cccs1)Cc1cc2cc(C)ccc2[nH]c1=O (configuration not stated)	?	-6%	-22%	?	nt	?
CN1CCC(=C(c2ccccc2)c2ccc(Br)cc2)CC1	?	8.9µM*	nt	nt	nt	nt
COc1ccc(-n2c(=O)c3sc4ccccc4c3n(CC(=O)NC3CCCCC3)c2=O)cc1	-5	nt	4%	-26%[46.1 µM]	2%	1%[46.1 µM]
CC(C)CC(N)c1cn([C@@H](CCC(=O)O)C(=O)N2CCNCC2)nn1 (some centres not stated)	-35	28%	-5%	nt	i	nt
CN=C1S/C(=C\c2ccc(N3CCOCC3)cc2C)C(=O)N1C	54	-6%	0%	6%	-14%	2%
CCOC(=O)c1cnn(-c2ccc(OC)cc2)c1C1CCN(C(=O)OC(C)(C)C)CC1	-10	nt	-12%	?	-18%	?
CN(CC(=O)Nc1ccc(Cl)c(C(F)(F)F)c1)C(=O)C1CC(=O)N(Cc2ccco2)C1 (configuration not stated)	-90*	0%	-4%	16%[46.1 µM]	i	-1%
COc1ccc(/C=C2\CCC(C3CCCC3)C2=O)cc1Cn1cccn1 (configuration not stated)	-32	?	-14%	?	i	-10%
C=CCNc1ncnc2c1ncn2C1OC(CO)C(O)C1O (configuration not stated)	-16	?	?	14µM*	?	?
C[C@H]1[C@@H](NC(=O)NCCCc2ccccc2)CC[C@@]23CCCN2C(=O)CCC[C@@H]13	-17	nt	nt	nt	nt	nt
SMILES	HCMV antiviral	HCV inh	VACV Venus inh	MARV entry inh	Vaccinia mCherry	Lassa entry inh
Fc1ccc(-c2nn3ncccc3c2-c2ccnc(Nc3ccc4c(c3)OCCO4)n2)cc1	nt	nt	nt	nt	nt	7.9µM*
O=C(COc1cccnc1[N+](=O)[O-])N1CCC(Cc2ccccc2)CC1	-76*	1%	0%	?	i	-4%[46.1 µM]
Cc1ccc(C)c(CN2C(=O)c3ccccc3S(=O)c3ccc(C(=O)NCc4ccccc4Cl)cc32)c1 (configuration not stated)	-27	nt	-14%	?	-12%	-5%[46.1 µM]
CCC(=O)c1ccc(OCC(O)Cn2c(C)nc3ccccc32)cc1 (configuration not stated)	-62*	?	-30%	6.3µM*	?	?
CN(C)/C=N/c1ncc(C(=O)c2ccc(-c3ccccc3)cc2)s1	?	11µM*	-28%	?	-25%	?
O=C(c1cc(-c2ccncc2)nc2ccccc12)N1CCN(Cc2ccccc2)CC1	-25	?	-15%	7.9µM*	-8%	?
O=S1(=O)C=CCN1C1CCCC1	nt	nt	nt	nt	nt	7%[46.1 µM]
COc1ccccc1NC(=O)Cc1csc(NC(=O)c2ccccc2)n1	-69*	7.1µM*	nt	-28%	nt	?
COc1ccc(N(CC(=O)Nc2ccc(S(=O)(=O)N3CCOCC3)cc2)S(=O)(=O)c2ccc(F)cc2)cc1	-6	14µM*	-22%	?	-28%	-28%
CCOc1ccccc1CN(Cc1ccco1)S(=O)(=O)c1ccc(-n2cnnn2)c(OC)c1	-74*	?	?	?	?	?
CCOc1ccccc1NC(=O)CCSc1nc2n[nH]c(C)c2c(=N)n1-c1ccccc1Cl	-18	?	nt	?	nt	-18%
Cc1cccc(S(=O)(=O)c2c(N)n(/N=C/c3cccnc3)c3nc4ccccc4nc23)c1	?	?	-14%	?	-14%	-27%
CNC(=S)N/N=C(\C)c1ccc2c(c1)OCO2	-104*	-14%	-5%	nt	-3%	nt
O=S(=O)(c1ccc(OC(F)(F)F)cc1)N1CCN(c2nc(-c3ccccc3)nc3ccccc23)CC1	nt	nt	-13%	nt	-11%	nt
COc1cc(=O)n2c(c1C(=O)N(C)Cc1nonc1C)CCN(Cc1ccc(C)cc1C)CC2	nt	nt	1%	nt	-18%	nt
CCOc1ccc(NC(=O)Cn2cc(C(=O)c3ccc(F)cc3)c(=O)c3cc4c(cc32)OCO4)cc1	70	nt	-26%	-17%[46.1 µM]	-19%	8%[46.1 µM]
C/C(=N\Nc1ccc(Cl)c(C(=O)O)c1)c1ccccn1	-24	8%	-3%	nt	-16%	nt
COc1ccc(-c2nc(CCNC(=O)c3cccs3)cs2)cc1OC	-84*	nt	-9%	nt	-13%	?
